This note sets out measurements from PubChem BioAssay (EPA / NIEHS).

The structures appear in SMILES notation. Values joined by “and” are separate entries in the source; they are usually repeats but may differ in a detail not shown here. Equal entries are not always repeated. Results filed as inconclusive are left out. Active and inactive are the calls of the source. The calls were made as follows: active = hit-call score of the fitted dose curve at least 0.9, where 1 is the maximum; inconclusive = response in the unintended direction; inactive = score below 0.9. *1 amine or outer side, *2 acyl side, *3 side chain or, on linkers, in order; H or OH if unused. Where a SMILES comes first, the peptide text is derived from it. Bridges are numbered along the chain shown (N, C = ends). [ ]: non-standard residue; d: D form. The star is where a group is joined. X3 = NC1=N[C@@H]([C@H](N[*:1])C(=O)[*:2])C[C@H](O)N1; ΔAla(Z-3-ureido) = NC(=O)N/C=C(\N)C(=O)O; β3hOrn = NCCC[C@H](N)CC(=O)*; Dap = NC[C@H](N)C(=O)O

Cellular tumor antigen p53 (Homo sapiens), sequence (P04637 whole entry, looked up): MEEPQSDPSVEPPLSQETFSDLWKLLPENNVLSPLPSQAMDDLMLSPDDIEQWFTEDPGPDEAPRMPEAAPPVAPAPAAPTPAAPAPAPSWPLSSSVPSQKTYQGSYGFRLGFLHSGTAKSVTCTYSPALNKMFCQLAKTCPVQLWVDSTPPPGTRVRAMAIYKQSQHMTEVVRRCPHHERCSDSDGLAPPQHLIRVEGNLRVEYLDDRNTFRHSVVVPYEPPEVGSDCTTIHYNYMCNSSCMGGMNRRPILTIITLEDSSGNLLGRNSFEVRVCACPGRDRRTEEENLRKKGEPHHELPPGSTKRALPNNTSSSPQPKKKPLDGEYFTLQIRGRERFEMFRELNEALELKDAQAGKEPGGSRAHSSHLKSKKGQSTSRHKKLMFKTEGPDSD

System in one experiment: not listed separately
Put plainly: TOX21_p53_BLA_p5_viability: Viability Assessment in the Tox21 HCT-116 p53 Agonism Beta-lactamase Assay, Phase 5 (AID 2283600). Put shortly:
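4000 cells/well; 5 h pre-incubation; DMSO compounds pin-transferred, 217-fold dilution; 16 h, 37C/5% CO2; CCF4-AM 2 h RT; CellTiter-Glo 30 min RT; luminescence.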
Regarding `CC(CO)(CO)CO`, the molecule was called inactive.
Same read-out and setting: then `CC(C)[C@@H](N)C(=O)O`, with “inactive”; and `CCCCCCCCCCCCCCCCCCCCCC(=O)Nc1ccn([C@@H]2O[C@H](CO)[C@@H](O)[C@@H]2O)c(=O)n1`, with “inactive”.
On the same count and under the same terms, to `O=C(Cl)c1ccccc1[N+](=O)[O-]` belongs “inactive”; to `CCN(CC)CCOCCOC(=O)C(CC)(CC)c1ccccc1`, “inactive”.
Same read-out and setting: then `c1ccc2sc(SSc3nc4ccccc4s3)nc2c1`, with “inactive”; and `CCCCCCCCN`, with “inactive”.
`O=C(Cl)c1cc(Cl)cc(Cl)c1`: the call was inactive.
On the same count and under the same terms, then `COc1ccccc1N1CCN(CCCNc2cc(=O)n(C)c(=O)n2C)CC1`, with “inactive”; and `C=CS(=O)(=O)O`, with “inactive”; and `CCN(Cc1ccncc1)C(=O)C(CO)c1ccccc1` (centres undefined), with “inactive”.
On the same count and under the same terms, then `c1ccc(CCNc2nc(-c3ccccc3)cs2)cc1`, with “inactive”.
On the same count and under the same terms, to `BrC/C=C/CBr` belongs “inactive”.
As for `O=C(O)C(=O)Cc1c[nH]c2ccccc12`, the molecule was called inactive.
The same measure, in the same setting: then `O=C[C@H](O)[C@@H](O)[C@H](O)[C@H](O)CO`, with “inactive”; and `CC(=O)NC(Cc1ccccc1)C(=O)O` (centres undefined), with “inactive”; and `O=[N+]([O-])c1ccc2[nH]ncc2c1`, with “inactive”.
Consider `C[C@@H]1O[C@@H](OC[C@H]2O[C@@H](Oc3c(-c4ccc(O)c(O)c4)oc4cc(O)cc(O)c4c3=O)[C@H](O)[C@@H](O)[C@@H]2O)[C@H](O)[C@H](O)[C@H]1O`, for which the molecule was classed as inactive.
The same measure, in the same setting: then `O=C(CCCN1CCC(O)(c2cccc(C(F)(F)F)c2)CC1)c1ccc(F)cc1`, with “inactive”.
Same read-out and setting: to `Cc1cnc(C(=O)NCCc2ccc(S(=O)(=O)NC(=O)NC3CCCCC3)cc2)cn1` belongs “inactive”; to `O=C(NCCN1CCOCC1)c1ccc(Cl)cc1`, “inactive”; to `NCCCNCCSP(=O)(O)O`, “inactive”.
For the molecule `CO/N=C(/C(=O)N[C@@H]1C(=O)N2C(C(=O)OCOC(=O)C(C)(C)C)=C(C)CS[C@H]12)c1csc(N)n1`, the outcome was inactive.
Still for that read-out and setting: to `CCCc1ccc(C(=O)O)cc1` belongs “inactive”.

The target of a further experiment is Cellular tumor antigen p53 (Homo sapiens) (UniProt P04637). Put plainly: TOX21_p53_BLA_p4_ratio: Tox21 HCT-116 p53 Agonism Beta-lactamase Assay, Ratio, Phase 4 (AID 2283601). Put shortly:
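Signal is the blue/green (460nm/530nm) ratio of cleaved versus uncleaved CCF4-AM substrate, read after 2 h substrate loading. Cells were HCT116 carrying the p53-responsive beta-lactamase reporter, dosed 16 h at 37C, 5% CO2; CellTiter-Glo measured in parallel.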
In the case of `NC(=O)c1cc[n+](CC2=C(C(=O)O)N3C(=O)[C@@H](NC(=O)[C@@H](c4ccccc4)S(=O)(=O)[O-])[C@H]3SC2)cc1`, the result was inactive.
With `CC(CO)(CO)CO`, the outcome was inactive.
Same read-out and setting: to `CC(C)[C@@H](N)C(=O)O` belongs “inactive”.
Consider `CCCCCCCCCCCCCCCCCCCCCC(=O)Nc1ccn([C@@H]2O[C@H](CO)[C@@H](O)[C@@H]2O)c(=O)n1`, for which the AC50 (commonly the concentration giving half of the maximal activity seen) is 14.3 µM (active).
Take `CCN(CC)CCOCCOC(=O)C(CC)(CC)c1ccccc1`: the outcome was inactive.
On the same count and under the same terms, to `CC12CC3CC(C)(C1)CC(N)(C3)C2` belongs “inactive”; to `c1ccc2sc(SSc3nc4ccccc4s3)nc2c1`, “inactive”.
Still for that read-out and setting: to `CN(C)CCN(Cc1cccs1)c1ccccn1` belongs “inactive”; to `COc1ccccc1N1CCN(CCCNc2cc(=O)n(C)c(=O)n2C)CC1`, “inactive”; to `C=CS(=O)(=O)O`, “inactive”.
For `Nc1ccc2cc3ccc(N)cc3nc2c1`, the concentration at half-maximal activity (AC50) is 1.64 µM (active) and 3.71 µM (active).
As to `Cn1c(=O)c2c(ncn2CC(O)CO)n(C)c1=O` (centres undefined), the outcome was inactive.
The same measure, in the same setting: to `O=C(O)C(=O)Cc1c[nH]c2ccccc12` belongs “inactive”; to `O=C[C@H](O)[C@@H](O)[C@H](O)[C@H](O)CO`, “inactive”.
On the same count and under the same terms, then `CC(=O)NC(Cc1ccccc1)C(=O)O` (centres undefined), with “inactive”; and `O=[N+]([O-])c1ccc2[nH]ncc2c1`, with “inactive”.
Same read-out and setting: then `C[C@@H]1O[C@@H](OC[C@H]2O[C@@H](Oc3c(-c4ccc(O)c(O)c4)oc4cc(O)cc(O)c4c3=O)[C@H](O)[C@@H](O)[C@@H]2O)[C@H](O)[C@H](O)[C@H]1O`, with “inactive”; and `O=C(CCCN1CCC(O)(c2cccc(C(F)(F)F)c2)CC1)c1ccc(F)cc1`, with “inactive”.
On to `Cc1cnc(C(=O)NCCc2ccc(S(=O)(=O)NC(=O)NC3CCCCC3)cc2)cn1`, for which the outcome was inactive.
On the same count and under the same terms, then `O=C(NCCN1CCOCC1)c1ccc(Cl)cc1`, with “inactive”.
On the same count and under the same terms, to `CCn1cc(C(=O)O)c(=O)c2cc(F)c(N3CCNCC3)cc21` belongs “inactive”.
Still for that read-out and setting: to `NCCC[C@H](N)CC(=O)N[C@H]1CNC(=O)[C@H]([C@H]2C[C@H](O)NC(N)=N2)NC(=O)/C(=C/NC(N)=O)NC(=O)[C@H](CO)NC(=O)[C@H](CO)NC1=O` (β3hOrn-[Dap]SS[ΔAla(Z-3-ureido)][X3]; lactam 1-C) belongs “inactive”; to `NC(=O)CC[C@@H]1NC(=O)[C@H](Cc2ccccc2)NC(=O)[C@H](Cc2ccc(O)cc2)NC(=O)CCSSC[C@@H](C(=O)N2CCC[C@H]2C(=O)N[C@@H](CCCN=C(N)N)C(=O)NCC(N)=O)NC(=O)[C@H](CC(N)=O)NC1=O`, “inactive”; to `OC[C@@H](O)C(O)[C@H](O)CO`, “inactive”.
`COc1cc([C@@H]2c3cc4c(cc3[C@H](O)[C@H]3COC(=O)[C@H]23)OCO4)cc(OC)c1OC`: the result was inactive.
